Here are results for 64 compounds from the antibiotic and cytotoxicity screens of Wong et al. (2023).

In all, about 39,000 compounds went through this assay and about 3,300 (8.5%) were called active. The sample holds actives, similar compounds and a random draw of the others, so the mix is not that of the screen.

For this test, the system named is HepG2. The test can be described thus: cytotoxicity call (relative viability < 0.9). Particulars: 10 µM.
`C[C@@H]1CN([C@@H](C)CO)C(=O)Cc2cc(NC(=O)c3ccncc3)ccc2O[C@H]1CN(C)S(C)(=O)=O`: the cytotoxicity call is “inactive”. Next, `C[C@H]1CCCCO[C@H](CN(C)C(=O)Nc2ccc3c(c2)OCO3)[C@@H](C)CN([C@@H](C)CO)C(=O)c2cc(NC(=O)Nc3ccc(C(F)(F)F)cc3)ccc2O1`: “inactive”. Next, `COc1ccc(NC(=O)N(C)C[C@H]2Oc3ccc(NC(=O)Nc4ccc(C(F)(F)F)cc4)cc3C(=O)N([C@H](C)CO)C[C@@H]2C)cc1`: “inactive”; `C[C@H]1CN([C@@H](C)CO)C(=O)c2cc(NC(=O)Nc3ccc(C(F)(F)F)cc3)ccc2O[C@@H]1CN(C)CC1CCCCC1`: “inactive”; `C[C@H](CO)N1C[C@H](C)[C@@H](CN(C)S(=O)(=O)c2cccs2)Oc2ccc(NC(=O)C3CC3)cc2CC1=O`: “inactive”. With `Cc1ccc(S(=O)(=O)Nc2ccc3c(c2)C(=O)N([C@@H](C)CO)C[C@@H](C)[C@@H](CN(C)Cc2ccc(C(=O)O)cc2)OCCCC[C@@H](C)O3)cc1` the entry was “inactive”; with `C[C@@H]1CN([C@@H](C)CO)C(=O)c2cc(NC(=O)Cn3cnnn3)ccc2O[C@H]1CN(C)C(=O)Nc1ccc2c(c1)OCO2`, “inactive”; with `CCS(=O)(=O)Nc1ccc2c(c1)C(=O)N(C)[C@H]1CC[C@H](CC(=O)N[C@@H]3CCN(Cc4ccccc4)C3)O[C@H]1CO2`, “inactive”.

Regarding `C[C@@H]1CN([C@@H](C)CO)C(=O)c2cc(NS(=O)(=O)c3ccc(Cl)cc3)ccc2O[C@@H](C)CCCCO[C@H]1CN(C)Cc1ccc2c(c1)OCO2`, the cytotoxicity call is “active”. In the case of `CC1Cc2ccccc2N1NC(=O)c1ccc(Cl)c(S(N)(=O)=O)c1` (centres undefined), the cytotoxicity call is “inactive”.

As to `C[C@@H]1CN([C@H](C)CO)C(=O)c2cc(NC(=O)CCC(F)(F)F)ccc2O[C@@H](C)CCCCO[C@H]1CN(C)C(=O)Nc1cccc2ccccc12`, the cytotoxicity call was “active”. For `O=C(C[C@H]1C=C[C@H](NS(=O)(=O)c2ccccc2)[C@@H](CO)O1)NCc1ccncn1`, the cytotoxicity call is “inactive”.

Regarding `C[C@H](CO)N1C[C@H](C)[C@H](CN(C)C(=O)Nc2ccc(C(F)(F)F)cc2)Oc2ccc(NC(=O)Nc3ccc4c(c3)OCO4)cc2C1=O`, the cytotoxicity call is “inactive”. Next, `Cc1noc(C)c1NC(=O)N(C)C[C@H]1OCCCC[C@@H](C)Oc2ccc(NS(=O)(=O)c3ccccc3)cc2C(=O)N([C@@H](C)CO)C[C@@H]1C`: “inactive”; `O=C(C[C@@H]1CC[C@@H]2[C@H](COC[C@H](O)CN2C(=O)Nc2ccc(Cl)cc2)O1)NC1Cc2ccccc2C1`: “inactive”. Next, `Cc1ccc(S(=O)(=O)N2C[C@@H](O)COC[C@@H]3O[C@@H](CC(=O)NCc4ccc(Cl)c(Cl)c4)CC[C@H]32)cc1`: “active”.

For `CCOc1ccccc1C(N)=O`, the cytotoxicity call is “inactive”. Next, `C[C@@H]1CN([C@H](C)CO)C(=O)c2cc(NC(=O)Cc3ccccc3)ccc2O[C@@H](C)CCCCO[C@@H]1CN(C)Cc1ccc2c(c1)OCO2`: “inactive”; `C[C@H]1CN([C@@H](C)CO)C(=O)Cc2cc(NC(=O)Cn3cnnn3)ccc2O[C@H]1CN(C)Cc1ccc(C(=O)Nc2ccccc2N)cc1`: “inactive”. Consider `C[C@@H]1CN([C@@H](C)CO)C(=O)c2cc(NS(=O)(=O)c3ccc(F)cc3)ccc2O[C@@H](C)CCCCO[C@H]1CN(C)C(=O)C1CCCCC1`, for which the cytotoxicity call was “inactive”. With `C[C@H]1CN([C@@H](C)CO)C(=O)c2cc(NC(=O)Cc3ccccc3)ccc2O[C@@H]1CN(C)Cc1ccc(-c2ccccc2)cc1` the entry was “active”; with `C[C@@H]1CCCCO[C@@H](CN(C)C(=O)c2ccccc2)[C@H](C)CN([C@H](C)CO)C(=O)c2cc(NS(=O)(=O)c3ccccc3)ccc2O1`, “inactive”. As for `CC=Cc1ccc2n(c1=O)C[C@@H]1[C@@H](CO)[C@H](C(=O)NCCc3cn(C)cn3)[C@H]2N1C(=O)C1CC1`, the cytotoxicity call was “inactive”. Next, `C[C@@H]1CN([C@@H](C)CO)C(=O)c2cc(NC(=O)CCCN(C)C)ccc2O[C@@H]1CN(C)Cc1ccc(Oc2ccccc2)cc1`: “active”. For the compound `C[C@H](CO)N1C[C@H](C)[C@H](CN(C)Cc2ccc(-c3ccccc3)cc2)Oc2ccc(NC(=O)Nc3ccc(F)cc3)cc2C1=O`, the cytotoxicity call is “inactive”. With `COc1ccc(C#Cc2cccc(-c3nc(C(=O)N4CCN(Cc5ccccc5)CC4)cc4c3[C@H](CCO)N(S(=O)C(C)(C)C)C4)c2)cc1OC` (some centres undefined) the entry was “inactive”; with `O=C(O)C[C@@H]1C=C[C@H](NC(=O)c2ccncc2)[C@@H](CO)O1`, “inactive”. Regarding `C[C@H](CO)N1C[C@H](C)[C@@H](CN(C)C(=O)Nc2ccc3c(c2)OCO3)OCCCC[C@H](C)Oc2ccc(NS(=O)(=O)c3ccc(Cl)cc3)cc2C1=O`, the cytotoxicity call is “inactive”. Consider `NCCN1CCO[C@@H](CC(=O)Nc2cc(Cl)cc(Cl)c2)C1=O`, for which the cytotoxicity call is “inactive”. Take `CCCCCc1ccccn1`: the cytotoxicity call is “inactive”. For the compound `C[C@@H]1CCCCO[C@@H](CN(C)S(=O)(=O)c2ccc(Cl)cc2)[C@@H](C)CN([C@H](C)CO)C(=O)c2cc(NC(=O)Nc3ccc(F)cc3)ccc2O1`, the cytotoxicity call is “inactive”. Regarding `CN(C)CCCNC(=O)C[C@@H]1C=C[C@H](NS(=O)(=O)c2ccccc2)[C@@H](CO)O1`, the cytotoxicity call is “inactive”.

On to `CCCCC[C@@H](C[C@@H](CC(=O)O)O[C@H]1O[C@@H](CO)[C@@H](O[C@H]2O[C@@H](CO)[C@@H](O)[C@@H](O)[C@@H]2O)[C@@H](O)[C@@H]1O)OC(=O)C[C@H](O)C[C@H](CCCCC)O[C@H]1O[C@@H](CO)[C@@H](O)[C@@H](O)[C@@H]1O`, for which the cytotoxicity call is “inactive”. Next, `Cc1cccc(S(=O)(=O)N2C[C@@H](O)COC[C@@H]3O[C@@H](CC(=O)NCCCN4CCOCC4)CC[C@H]32)c1`: “inactive”; `C[C@@H]1CCCCO[C@H](CN(C)Cc2ccc3c(c2)OCO3)[C@@H](C)CN([C@H](C)CO)C(=O)c2cc(NC(=O)NC3CCCCC3)ccc2O1`: “inactive”; `C[C@H]1CCCCO[C@@H](CN(C)C(=O)Nc2cccc3ccccc23)[C@@H](C)CN([C@@H](C)CO)C(=O)c2cc(NS(=O)(=O)c3ccccc3)ccc2O1`: “inactive”. With `COc1ccc(S(=O)(=O)N[C@@H]2C=C[C@H](CC(=O)NCCc3ccncc3)O[C@H]2CO)cc1` the entry was “inactive”; with `O=C(NCC(=O)N1CCOCC1)c1ccccc1`, “inactive”. Regarding `C[C@H](CO)N1C[C@H](C)[C@@H](CN(C)C(=O)c2cnccn2)Oc2ncc(C#Cc3ccccn3)cc2C1=O`, the cytotoxicity call is “inactive”.

In the case of `C[C@H](CO)N1C[C@H](C)[C@H](CN(C)Cc2ccc(-c3ccccc3)cc2)Oc2ccc(NC(=O)CCCCCC(=O)Nc3ccccc3N)cc2C1=O`, the cytotoxicity call was “active”. For the compound `C[C@H](CO)N1C[C@H](C)[C@@H](CN(C)C(=O)CCC(F)(F)F)OCCCC[C@H](C)Oc2ccc(NC(=O)c3ccccc3)cc2C1=O`, the cytotoxicity call was “inactive”.

Consider `COCC(=O)N1[C@@H]2c3ccc(C4=CCCCC4)c(=O)n3C[C@@H]2[C@@H](CO)[C@@H]1C(=O)N1CCOCC1`, for which the cytotoxicity call is “inactive”. With `CC(C)NC(=O)N(C)C[C@H]1Oc2ccc(NC(=O)Cc3ccccc3)cc2CC(=O)N([C@H](C)CO)C[C@@H]1C` the entry was “inactive”.

With `CC(C)(C)[S@@](=O)N1Cc2cc(C(=O)N3CCc4ccccc4C3)nc(-c3cccc(-c4cccnc4)c3)c2[C@H]1CCO`, the cytotoxicity call is “inactive”. Next, `C[C@@H]1CN([C@H](C)CO)C(=O)c2cc(NS(=O)(=O)c3ccc(F)cc3)ccc2O[C@H]1CN(C)S(=O)(=O)c1ccccc1`: “inactive”; `CC(=O)N1[C@H](Cn2cncn2)C[C@H]2CN(C(N)=O)CC[C@H]21`: “inactive”. Next, `C[C@@H]1CN([C@@H](C)CO)C(=O)c2cc(NC(=O)Nc3cccc4ccccc34)ccc2O[C@@H](C)CCCCO[C@@H]1CN(C)S(=O)(=O)c1ccc(Cl)cc1`: “inactive”. For `Cc1ccc(S(=O)(=O)Nc2cccc3c2O[C@@H](CN(C)CC2CC2)[C@@H](C)CN([C@@H](C)CO)C3=O)cc1`, the cytotoxicity call was “inactive”. Next, `CCNC(=O)C=Cc1cccc(Br)c1`: “active”; `C[C@@H]1CN([C@@H](C)CO)S(=O)(=O)c2ccc(Br)cc2O[C@H]1CN(C)C(=O)c1ccccc1F`: “inactive”; `C[C@@H]1CN([C@@H](C)CO)C(=O)Cc2cc(NC(=O)Nc3cccc4ccccc34)ccc2O[C@H]1CN(C)C(=O)Nc1ccccc1`: “inactive”.

Turning to `COc1ccc(S(=O)(=O)Nc2ccc3c(c2)C(=O)N([C@@H](C)CO)C[C@@H](C)[C@@H](CN(C)C(=O)CCC(F)(F)F)OCCCC[C@@H](C)O3)cc1`, the cytotoxicity call is “inactive”.

Take `Cc1cc(=O)nc(SCC(N)=O)[nH]1`: the cytotoxicity call was “active”.

On to `Cn1c(CNc2ccccc2)cc(=O)n(C)c1=O`, for which the cytotoxicity call was “inactive”. Next, `O=C(OC1Cc2c(O)cc(O)cc2OC1c1cc(O)c(=O)c2c(O)c(O)cc(C3Oc4cc(O)cc(O)c4CC3O)c2c1)c1cc(O)c(O)c(O)c1` (centres undefined): “inactive”; `CC(C)c1cccc(NC(=O)C[C@H]2CC[C@H]3[C@@H](COc4ccc(NC(=O)c5ccc(C#N)cc5)cc4C(=O)N3C)O2)c1`: “inactive”. With `CC(C)CC#Cc1ccc2c(c1)O[C@@H](CN(C)C(=O)C1CCOCC1)[C@H](C)CN([C@H](C)CO)S2(=O)=O`, the cytotoxicity call was “inactive”. With `C[C@H]1CN([C@@H](C)CO)C(=O)c2cc(NC(=O)C3CCCCC3)ccc2O[C@@H]1CN(C)Cc1ccc(C(F)(F)F)cc1` the entry was “inactive”; with `CCCCNc1ccccc1`, “inactive”. Next, `Cc1cc(-c2ccc(N=Nc3ccc4c(S(=O)(=O)[O-])cc(S(=O)(=O)[O-])c(N)c4c3O)c(C)c2)ccc1N=Nc1ccc2c(S(=O)(=O)[O-])cc(S(=O)(=O)[O-])c(N)c2c1O.[Na+].[Na+].[Na+].[Na+]`: “active”; `COc1ccc(NC(=O)N(C)C[C@H]2OCCCC[C@@H](C)Oc3ccc(NS(=O)(=O)c4ccc(C)cc4)cc3C(=O)N([C@@H](C)CO)C[C@H]2C)cc1`: “inactive”. Next, `C=CCN1C(=O)[C@@]2(O[C@@H](CCn3cc(CCO)nn3)[C@H]([Si](C)(C)c3ccc(OC)cc3)[C@H]2C)c2cc(N3CCC3=O)ccc21`: “inactive”; `C[C@@H]1CN([C@@H](C)CO)C(=O)Cc2cc(NC(=O)Nc3ccccc3)ccc2O[C@@H]1CN(C)Cc1ccc(Oc2ccccc2)cc1`: “active”. Consider `COc1ccccc1C#Cc1ccc2c(c1)O[C@@H](CN(C)Cc1cccnc1)[C@@H](C)CN([C@H](C)CO)S2(=O)=O`, for which the cytotoxicity call is “inactive”.
